# Laboratory results as given in PubChem BioAssay (NCI).
# Compounds without any hit were thinned out: in the full panel of roughly 83,000, 20% have a hit.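 The endpoint reported here, percent growth, reads 100 for growth as untreated, 0 for no net growth and -100 for all cells dead.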 Active and inactive are the calls of the source. Rule for the calls: active = growth percent below 10; inactive = the rest.
# Experiments:
# Test in all cases: NCI-60 one-dose screen, 48 h (100 = growth as untreated, 0 = no growth, -100 = all killed)
# Settings in all cases: 10 µM
# EKVX NSCLC = system: EKVX NSCLC
# SN12C renal = system: SN12C renal
# UO-31 renal = system: UO-31 renal
# TK-10 renal = system: TK-10 renal
# ACHN renal = system: ACHN renal
# A498 renal = system: A498 renal
# CCRF-CEM leukemia = system: CCRF-CEM leukemia
# MOLT-4 leukemia = system: MOLT-4 leukemia
# SR leukemia = system: SR leukemia
# RPMI-8226 leukemia = system: RPMI-8226 leukemia
# OVCAR-8 ovarian = system: OVCAR-8 ovarian
# OVCAR-5 ovarian = system: OVCAR-5 ovarian
# OVCAR-4 ovarian = system: OVCAR-4 ovarian
# SK-OV-3 ovarian = system: SK-OV-3 ovarian
# OVCAR-3 ovarian = system: OVCAR-3 ovarian
# HS 578T breast = system: HS 578T breast
# NCI/ADR-RES ovarian = system: NCI/ADR-RES ovarian
# T-47D breast = system: T-47D breast
# IGROV1 ovarian = system: IGROV1 ovarian
# CAKI-1 renal = system: CAKI-1 renal
SMILES,growth (EKVX NSCLC),growth (SN12C renal),growth (UO-31 renal),growth (TK-10 renal),growth (ACHN renal),growth (A498 renal),growth (CCRF-CEM leukemia),growth (MOLT-4 leukemia),growth (SR leukemia),growth (RPMI-8226 leukemia),growth (OVCAR-8 ovarian),growth (OVCAR-5 ovarian),growth (OVCAR-4 ovarian),growth (SK-OV-3 ovarian),growth (OVCAR-3 ovarian),growth (HS 578T breast),growth (NCI/ADR-RES ovarian),growth (T-47D breast),growth (IGROV1 ovarian),growth (CAKI-1 renal)
O=C(Nc1nc2ccccc2s1)Nc1ccc([N+](=O)[O-])cc1Cl,90.4% (inactive),78.8% (inactive),26.8% (inactive),57% (inactive),88% (inactive),106% (inactive),57.7% (inactive),91.1% (inactive),48.3% (inactive),36.9% (inactive),-26.4% (active),105% (inactive),-45.6% (active),63.9% (inactive),38.1% (inactive),70.7% (inactive),14.4% (inactive),61.7% (inactive),,
CC12O[C@H](C[C@@H](O)[C@H]1O)n1c3ccccc3c3c4c(c5c6ccccc6n2c5c31)C(=O)N(CCCN)C4=O,54.9% (inactive),36.2% (inactive),57.6% (inactive),38.8% (inactive),79.4% (inactive),42.3% (inactive),11.2% (inactive),-3.13% (active),0.745% (active),40.2% (inactive),33.9% (inactive),97.2% (inactive),61% (inactive),41.8% (inactive),37.8% (inactive),43.4% (inactive),101% (inactive),24% (inactive),17.9% (inactive),
Nc1nc(N)c2c(ccc3nccc32)[nH]1,51.6% (inactive),94% (inactive),39.3% (inactive),92.1% (inactive),42.7% (inactive),79.4% (inactive),27.9% (inactive),33.9% (inactive),28.5% (inactive),43.2% (inactive),26.2% (inactive),65.2% (inactive),66.1% (inactive),58.8% (inactive),75.5% (inactive),89.5% (inactive),53.1% (inactive),73% (inactive),,
O=C(Nc1ccc(Cl)c([N+](=O)[O-])c1)Nc1nc2ccccc2s1,76.3% (inactive),65.1% (inactive),83.8% (inactive),112% (inactive),81.8% (inactive),85.7% (inactive),49.2% (inactive),79.7% (inactive),113% (inactive),7.17% (active),85.3% (inactive),103% (inactive),67.1% (inactive),84.9% (inactive),79.5% (inactive),103% (inactive),80.9% (inactive),,,
N#CC1=C(Nc2ccccc2Cl)SC(c2ccccc2O)NC1=O (centres undefined),108% (inactive),102% (inactive),84.5% (inactive),134% (inactive),97.7% (inactive),95.2% (inactive),99.9% (inactive),104% (inactive),123% (inactive),97.1% (inactive),111% (inactive),105% (inactive),111% (inactive),116% (inactive),127% (inactive),116% (inactive),110% (inactive),111% (inactive),102% (inactive),
CCOC(=O)c1ccc(NC(=O)Nc2ncc(Cl)cc2Cl)cc1,111% (inactive),86.8% (inactive),96.4% (inactive),108% (inactive),107% (inactive),91.9% (inactive),81.7% (inactive),93.2% (inactive),95.9% (inactive),94.5% (inactive),97.7% (inactive),101% (inactive),104% (inactive),100% (inactive),150% (inactive),132% (inactive),101% (inactive),73.4% (inactive),115% (inactive),
CC(=O)[C@H]1CC[C@H]2[C@@H]3CCC4=CC(=O)C=C[C@]4(C)[C@H]3CC[C@]12C,60.1% (inactive),95.9% (inactive),88.5% (inactive),106% (inactive),,60.4% (inactive),87.2% (inactive),87.1% (inactive),84.4% (inactive),68% (inactive),92.4% (inactive),93.2% (inactive),87.2% (inactive),104% (inactive),106% (inactive),96.2% (inactive),98.4% (inactive),86.8% (inactive),94.8% (inactive),87.8% (inactive)
CCN1CCN(c2nc3ccccc3c3c(=O)c4ccccc4sc23)CC1,59.1% (inactive),41.6% (inactive),29.8% (inactive),,22.8% (inactive),37% (inactive),29.2% (inactive),2.07% (active),-11.8% (active),53.8% (inactive),36.9% (inactive),68.7% (inactive),55.2% (inactive),59.9% (inactive),60.7% (inactive),52.6% (inactive),37.8% (inactive),,36.3% (inactive),
Cc1cc(N(CCCNc2ccnc3cc(Cl)ccc23)Cc2cccs2)nc(Cl)n1,48% (inactive),58.4% (inactive),27.8% (inactive),50.4% (inactive),56.7% (inactive),28.5% (inactive),,11.2% (inactive),0.473% (active),-6.73% (active),44.7% (inactive),69.1% (inactive),31.8% (inactive),42.4% (inactive),55.7% (inactive),65.4% (inactive),36.4% (inactive),,50.8% (inactive),
CCc1ccc2c(c1)N(CCO)C1=C(C(=O)OC1)C2c1cc(OC)c(OC)c(OC)c1 (centres undefined),29.9% (inactive),28.8% (inactive),35.5% (inactive),,32.2% (inactive),-13.7% (active),10.2% (inactive),11.4% (inactive),12% (inactive),18.3% (inactive),8.75% (active),,48.6% (inactive),23.4% (inactive),-57.6% (active),,-3.11% (active),59.7% (inactive),10.1% (inactive),11.4% (inactive)
CCC1(C(C)C)NC(=O)NC1=O (centres undefined),99.4% (inactive),88.1% (inactive),82.1% (inactive),,99.9% (inactive),,,101% (inactive),90.2% (inactive),91.8% (inactive),104% (inactive),89.3% (inactive),103% (inactive),107% (inactive),115% (inactive),,99.5% (inactive),97% (inactive),112% (inactive),104% (inactive)
COc1cc(/C=N/NC(=O)c2ccccc2Nc2cccc(C(F)(F)F)c2)cc(OC)c1OC,53.5% (inactive),57.4% (inactive),41.4% (inactive),,2.47% (active),-13.2% (active),,28.3% (inactive),-4.43% (active),236% (inactive),34.3% (inactive),62.1% (inactive),9.6% (active),16.1% (inactive),-53.8% (active),12.2% (inactive),12.6% (inactive),29.6% (inactive),-17.1% (active),29.2% (inactive)
Cc1ccc(NC(=O)CSc2nc3ccccc3c(=O)n2CCc2ccccc2)c(C(=O)O)c1,73.4% (inactive),96.6% (inactive),78.5% (inactive),,91.1% (inactive),87% (inactive),,,,,100% (inactive),111% (inactive),103% (inactive),93.6% (inactive),115% (inactive),106% (inactive),118% (inactive),96.2% (inactive),94.1% (inactive),81.5% (inactive)
O=C(CNC(=O)OCc1ccccc1)NCC(=O)Oc1ccc([N+](=O)[O-])cc1,101% (inactive),112% (inactive),86.4% (inactive),,105% (inactive),85% (inactive),109% (inactive),99.7% (inactive),101% (inactive),112% (inactive),,109% (inactive),99.2% (inactive),100% (inactive),111% (inactive),137% (inactive),96.2% (inactive),103% (inactive),109% (inactive),101% (inactive)
CCCCC/C=C/C(=O)CCc1ccc(O)c(OC)c1,91.2% (inactive),81.3% (inactive),37% (inactive),110% (inactive),103% (inactive),,27.6% (inactive),96.7% (inactive),53.4% (inactive),,88.6% (inactive),127% (inactive),,86.7% (inactive),55.8% (inactive),104% (inactive),,73.3% (inactive),,
CC12O[C@H](C[C@@H](OC(=O)c3ccccc3)[C@H]1O)n1c3ccccc3c3c4c(c5c6ccccc6n2c5c31)C(=O)NC4=O,36.4% (inactive),33% (inactive),-13.9% (active),7.3% (active),39.4% (inactive),-25.6% (active),,64.3% (inactive),50.3% (inactive),54.6% (inactive),86.5% (inactive),59.3% (inactive),84.5% (inactive),12.6% (inactive),103% (inactive),69.3% (inactive),77.8% (inactive),59.3% (inactive),62% (inactive),
